# Test results reported in PubChem BioAssay (Tox21).
# The source made the active and inactive calls. A call without a number means that no potency is given here. Calls follow the shape of the full dose curve.
# Assay: G protein-coupled receptor (GPCR) small molecule agonists, calcium flux assay: HEK293 wild type cell line counter screen (AID 1920065)
# Settings: HEK293 WT calcium flux, fluorescence, agonist mode; series mostly up to 57.6 µM
# Text: U.S. Tox21 Program National Center for Advancing Translational Sciences [NCATS] Division of Preclinical Innovation [DPI] U.S. Environmental Protection Agency [EPA] National Institutes of Environmental Health Sciences [NIEHS] National Toxicology Program [NTP] U.S. Food and Drug Administration [FDA] Assay overview: The increased intracellular calcium release that occurred upon G protein-coupled receptor (GPCR) activation led to the frequent use of calcium flux assays to detect GPCR activation. For the purpose of studying and screening compounds that may activate GPCR, receptor-overexpressing models were typically generated using Hek293 wild-type (WT) cells. In order to eliminate the compounds that may have induced calcium release for non-specific activation, a counter-assay utilizing calcium flux on Hek293 WT cells was performed. The data were formulated in order to serve as a control for any calcium flux detection utilizing Hek293 cells with either GPCR overexpression or gene modification. The procurement of Hek293 WT cells from ATCC. Fluorescence intensity can be utilized to determine the activation of the compound in a calcium flux assay. As a counter control, this cell line was utilized to screen the Tox21 10K compound library.
# Assay Protocol Summary: Hek293 cells were dispensed at 1500cells/4uL/well in 1536-well black wall/clear bottom plates using a multidrop dispenser. After the assay plates were incubated at a 37 C/5% CO2 incubator for 18 hours, 4 uL of Calcium Dye Solution was added to each well. The plates were incubated at 37 C for 1 hour. For agonist mode, 23 nL of compounds dissolved in DMSO, positive control (ATP) or DMSO only was transferred to the assay plate by a pin tool station. The fluorescence intensity in the plates was measured using FDSS 7000EX kinetic plate reader with a filter set of Ex/Em=480/540 for 3 min at 1 sec intervals. Each test compound was measured at 15 concentrations and in triplicates.
row,SMILES,Potency
1,CC(=O)OCC(=O)[C@@]1(O)CC[C@H]2[C@@H]3CCC4=CC(=O)C=C[C@]4(C)[C@H]3[C@@H](O)C[C@@]21C,inactive
2,NCc1cccc(CN)c1,inactive
3,CCOc1ccc(N)c([N+](=O)[O-])c1,inactive
4,C[Si](C)O[Si](C)C,inactive
5,CC(CN1c2ccccc2Sc2ccccc21)N(C)C (stereo not given),inactive
6,CCOCOCC,inactive
7,CCCC[O][Al]([O]CCCC)[O]CCCC,inactive
8,C=CCCCCCCCCO,inactive
9,NC(=O)NC1N=C([O][Al])NC1=O (stereo not given),inactive
10,CCCCCC/C=C/C(=O)OC,inactive
11,CCOC(=O)c1ccc(O)c(O)c1,inactive
12,CCCCc1ccc(Cl)cc1,inactive
13,CCCCCCCCCOCC1CO1 (stereo not given),inactive
14,Cn1cnc2c(F)c(Nc3ccc(Br)cc3Cl)c(C(=O)NOCCO)cc21,inactive
15,O=C1CCCCC1,inactive
16,CO[Si](CCCNCCN)(OC)OC,inactive
17,COCCOCCOCCOCCOCCO,inactive
18,CC/C=C\CC1=C(C)CCC1=O,inactive
19,C=Cc1ccccn1,inactive
20,Clc1ccc2c(c1)Nc1ccccc1S2,inactive

row,SMILES,Potency
1,O=C(C(=O)c1ccco1)c1ccco1,inactive
2,C=C(C)C(=O)OC(C)C,inactive
3,CC/C=C/CCO,inactive
4,OC[C@H]1O[C@@H]2O[C@H]3[C@H](O)[C@@H](O)[C@@H](O[C@H]4[C@H](O)[C@@H](O)[C@@H](O[C@H]5[C@H](O)[C@@H](O)[C@@H](O[C@H]6[C@H](O)[C@@H](O)[C@@H](O[C@H]7[C@H](O)[C@@H](O)[C@@H](O[C@H]8[C@H](O)[C@@H](O)[C@@H](O[C@H]1[C@H](O)[C@H]2O)O[C@@H]8CO)O[C@@H]7CO)O[C@@H]6CO)O[C@@H]5CO)O[C@@H]4CO)O[C@@H]3CO,inactive
5,CC(C)(C)C(=O)C(Oc1ccc(Cl)cc1)n1ccnc1 (stereo not given),inactive
6,COC(=O)CCCCC(=O)O,inactive
7,CC(C)C(=O)C(C)C,inactive
8,CCCCCc1cccc(=O)o1,inactive
9,CCOC(=S)SSC(=S)OCC,inactive
10,Cc1ccc2oc(=O)ccc2c1,inactive
11,C=C(C)C(=O)OCCCCCCCC(C)C,inactive
12,CC(C)(CCC(=O)O)C(=O)O,inactive
13,CC(C)(c1ccc(O)cc1)c1ccc(O)cc1,inactive
14,CC(=O)c1sc(C)nc1C,inactive
15,CCN(CC)CCNC(=O)c1ccc(NC(C)=O)cc1,inactive
16,Cc1cccc(N)n1,inactive
17,CC(C)(O)C(=O)c1ccc(OCCO)cc1,inactive
18,O=C(C(=O)c1ccccc1)c1ccccc1,inactive
19,CCCCC(CC)COCCC#N (stereo not given),inactive
20,Cc1ccc(C)cc1,inactive
